“And” between values parts separate entries of the source, which are not always exact repeats. Equal values may be shown once. Some compounds were tested as several samples or in several runs, with calls that do not always agree. The source made the active and inactive calls. The call rests on the fitted dose curve.
Experiment: qHTS assay to identify small molecule agonists of the estrogen related receptor (ERR) signaling pathway from Tox21 library (AID 1224849); further: nearly all actives have a fitted effect of over 15% in size
Settings: ERR reporter cell line, ONE-Glo luciferase, 18 h
Description: National Center for Advancing Translational Sciences [NCATS]
NIH Chemical Genomics Center [NCGC]
U.S. Environmental Protection Agency [EPA]
National Institutes of Environmental Health Sciences [NIEHS]
National Toxicology Program [NTP]
Estrogen related receptors (ERRs), the first orphan nuclear receptors discovered, play an important role in the control of cellular energy metabolism. ERRs are required for high-energy production in response to the environmental challenges. ERR-alpha was also identified as an adverse marker for breast cancer progression; ERR-alpha-positive tumors have a poor prognosis. To screen and to identify environmental compounds that perturb the ERR signaling pathways could provide valuable information for potential therapeutic or preventive measures in the treatment of metabolic disease. For identifying ERR agonists, ERR cell line (provided by NTP) has been used to screen Tox21 10K library.
The ERR cells were dispensed at 2,000 cells/5 ul/well in 1536-well white plates using a Multidrop dispenser. After the assay plates were incubated at a 37 C/5% CO2 incubator for 6 hours, 23 nL of compounds dissolved in DMSO, positive and negative controls or DMSO only was transferred to the assay plate by a pin tool. The plates were incubated at 37 C for 18 hours. 4 ul/well of One-Glo reagent was added into the assay plates using a Flying Reagent Dispenser. After 30-minute incubation at room temperature, the luminescence intensity in the plates was measured using a ViewLux plate reader.
On the % scale 0 is the no-effect control and ±100 the full control effect; potency means the concentration at half of the fitted maximal effect.

Row | Structure (SMILES) | Potency
1 | Nc1ccc(Cl)cc1N | 8.31 µM [activator] (active)

Same assay, conditions: ERR reporter cell line, ONE-Glo luciferase, 18 h; at 42.5 µM (top of the series)

Row | Structure (SMILES) | activity change, positive = activation
2 | NCc1cccnc1 | 0.61% (inactive)
3 | C[C@]12CCC(=O)C(O)=C1CC[C@@H]1[C@@H]2CC[C@]2(C)C(=O)CC[C@@H]12 | -8.87% (inactive)
4 | O=C(Nc1ccc(Br)cc1)c1cc(Br)cc(Br)c1O | -35.9% (inactive)
5 | CCC(C)(C)c1ccc(O)cc1 | -6.2% (inactive)
6 | CCOP(=S)(OCC)O/N=C(\C#N)c1ccccc1 | 3.78% (inactive)
7 | C=C(C)[C@H]1Cc2c(ccc3c2O[C@@H]2COc4cc(OC)c(OC)cc4[C@@H]2C3=O)O1 | -51.1% (inactive)

Same assay, conditions: ERR reporter cell line, ONE-Glo luciferase, 18 h; at 92.4 µM (top of the series)

Row | Structure (SMILES) | activity change, positive = activation
8 | OCC(O)CO | 2.36% (inactive) and 0.0013% (inactive)
9 | CCC(CC)Nc1c([N+](=O)[O-])cc(C)c(C)c1[N+](=O)[O-] | -5.44% (inactive) and 8% (inactive)
10 | NCc1cccnc1 | 4.26% (inactive)
11 | CC(C)c1ccc(CO)cc1 | 2.78% (inactive) and -0.788% (inactive)
12 | C[C@]12CCC(=O)C(O)=C1CC[C@@H]1[C@@H]2CC[C@]2(C)C(=O)CC[C@@H]12 | -37.5% (inactive)
13 | CCN(CC)C(=O)SCc1ccc(Cl)cc1 | 4.95% (inactive) and 6.33% (inactive)
14 | CCOC(=O)C(C)OC(=O)c1cc(Oc2ccc(C(F)(F)F)cc2Cl)ccc1[N+](=O)[O-] (stereo not given) | -45.1% (inactive) and -19.8% (inactive)
15 | O=C(Nc1ccc(Br)cc1)c1cc(Br)cc(Br)c1O | -31.1% (inactive) and -48% (inactive)
16 | Nc1c(Cl)cc([N+](=O)[O-])cc1Cl | -38.6% (inactive) and -54.4% (inactive)
17 | Brc1ccc(Oc2cc(Br)c(Br)cc2Br)c(Br)c1 | -14.5% (inactive)
18 | CCCCC(CC)COC(=O)Cl (stereo not given) | 0.183% (inactive) and -0.549% (inactive)
19 | CCC(C)(C)c1ccc(O)cc1 | -16.7% (inactive) and -1.98% (inactive)
20 | c1ccc(N=Nc2ccccc2)cc1 | 2.72% (inactive) and 1.53% (inactive)
21 | CC(C)C(=O)OCC(C)(C)C(OC(=O)C(C)C)C(C)C (stereo not given) | 5% (inactive) and 0.884% (inactive)
22 | CCC(C)c1ccc(O)cc1 (stereo not given) | -5.15% (inactive) and 5.69% (inactive)
23 | Cc1ccc(OP(=O)(Oc2ccc(C)cc2)Oc2ccc(C)cc2)cc1 | -19.4% (inactive) and -4.77% (inactive)
24 | O=Cc1ccco1 | 0.408% (inactive) and 7.35% (inactive)

Row | Structure (SMILES) | activity change, positive = activation
25 | Nc1ccc(Cl)c(Cl)c1 | -24.9% (inactive) and -36.3% (inactive)
26 | CCC(C)(c1ccc(O)cc1)c1ccc(O)cc1 | -28.1% (inactive) and -37.5% (inactive)
27 | NNC(N)=S | -76.7% (inactive) and -56.6% (inactive)
28 | NNC(=S)NN | -65.9% (inactive) and -38.7% (inactive)
29 | CCOc1cc(Oc2ccc(C(F)(F)F)cc2Cl)ccc1[N+](=O)[O-] | -29.7% (inactive) and -19.5% (inactive)
30 | CCOP(=S)(OCC)O/N=C(\C#N)c1ccccc1 | 4.34% (inactive)
31 | Nc1ccc(Cl)cc1N | 19.2% (active)
32 | CCCCN(CC)c1c([N+](=O)[O-])cc(C(F)(F)F)cc1[N+](=O)[O-] | -0.494% (inactive) and 5.99% (inactive)
33 | CC(C)(OOC(C)(C)c1ccccc1)c1ccccc1 | 7.35% (inactive) and 4.9% (inactive)
34 | O=P(Oc1ccccc1)(Oc1ccccc1)Oc1ccccc1 | -19.4% (inactive) and -25.7% (inactive)
35 | c1ccc(NNc2ccccc2)cc1 | 2.54% (inactive) and 6.77% (inactive)
36 | C1=Cc2cccc3cccc1c23 | -16.5% (inactive) and -13.1% (inactive)
37 | C=C(C)[C@H]1Cc2c(ccc3c2O[C@@H]2COc4cc(OC)c(OC)cc4[C@@H]2C3=O)O1 | -64.6% (inactive) and -64.1% (inactive)
38 | Cc1cccc(N)c1N | 5.31% (inactive) and 103% (active)
39 | Cc1ccc2c(c1N)C(=O)c1ccccc1C2=O | 82.1% (active) and 70.5% (active)
40 | CCN(CC)N=O | 0.678% (inactive)
